Bioassay records as filed in PubChem.
Shown are actives, neighbours in structure and some others; about 6.8% of the full set was active somewhere.
MCF10A rereplic: inducers of DNA re-replication in MCF 10A breast cells; MCF 10A DNA re-replication, Hoechst nuclear intensity, 48 h; Potency, µM (top dose mostly 46.1 µM), for inactives: at the top dose activity, positive = re-replication, most hits filed as activators; actives 2.9% (n = 350,000); also: % of control where 0% means no effect; nearly all actives have a fitted effect of over 50% in size
PINK1 modulator: PINK1 expression modulation; PINK1 immunofluorescence, high-content cytometry, 24 h; Potency, µM (top dose mostly 76.6 µM), for the others: top-dose activation (PINK1 increase), actives largely listed as activators; actives 0.2% (n = 410,000); AID 624263; active = well fitted activation curve with a large enough effect; inconclusive = small, poorly fitted or top-dose-only effect; cell line not stated here; also: % of control where 0% means no effect; nearly all actives have a fitted effect of over 65% in size
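Fluorescence from anti-PINK1 antibody, together with nuclear and cell stains, was scanned on a laser-scanning cytometer. Before staining, stable-line cells were incubated 24 hours with compounds at 5 concentrations; primary antibody 12 h at 10 degrees C.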
KB-3-1 cytotox: KB-3-1 parental cell cytotoxicity. Potency, µM (doses to about 46.1 µM), hits mostly cytotoxic. KB-3-1 viability, CellTiter-Glo ATP luminescence, 72 h. AID 1347075. actives 1.4% (n = 400,000); also: % is scaled to controls: 0 for no effect and ±100 for the full control effect; nearly all actives have a fitted effect of over 60% in size
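Multi-concentration cytotoxicity screen in KB-3-1 cells grown in DMEM lacking phenol red with 10% FBS. After 72 h at 37 °C with compound, ATP-dependent luminescence was recorded.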
SW480 rereplic: inducers of DNA re-replication in SW480 colon cancer cells | SW480 DNA re-replication, Hoechst DNA content imaging, 48 h | Potency, µM (highest dose often 46.1 µM), for the others: at the highest dose re-replication activation, actives largely listed as activators | actives 1.8% (n = 340,000) | AID 624297; also: % of control where 0% means no effect; nearly all actives have a fitted effect of over 55% in size
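Treated cells incubate 48 hr (37 C, 5% CO2), are stained 40 min with Hoechst, and nuclear fluorescence is enumerated; a rise in nuclei with high DNA signal marks re-replication.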
KB-V1 MDR tox: kills drug-selected multidrug resistant KB-V1 cells. KB-V1 MDR cells viability, CellTiter-Glo, 72 h. Potency, µM (top dose mostly 46.1 µM), most hits filed as cytotoxic. actives 3.4% (n = 400,000); also: % is scaled to controls: 0 for no effect and ±100 for the full control effect; nearly all actives have a fitted effect of over 60% in size
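Drug-selected KB-V1 cells, grown in DMEM lacking phenol red with 10% FBS, receive compound titrations; after three days at 37 degrees C, surviving cell ATP is quantified by CellTiter-Glo luminescence and responses normalized and curve-fitted.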
PTAP TSG101 blk: blocks PTAP/TSG101 interaction to inhibit HIV-1 budding | Q99816 | Fluorescence polarization, FITC-PTAP peptide / Tsg101 binding | Potency, µM (titrated, usually from 115 µM), without a hit: at the highest dose activity change, negative = inhibition, most hits filed as inhibitors | 340,000 tested, under 10 active | AID 493005; active = well fitted inhibition curve with a large enough effect in the main read-out, with a control signal flat, not every such curve was filed as active; inconclusive = small, poorly fitted or top-dose-only effect, or effect the other way, or a change in a side signal; inactive = no such curve, though single readings can be large or run the other way; also: % of control where 0% means no effect
Target sequence (Q99816 whole entry, looked up): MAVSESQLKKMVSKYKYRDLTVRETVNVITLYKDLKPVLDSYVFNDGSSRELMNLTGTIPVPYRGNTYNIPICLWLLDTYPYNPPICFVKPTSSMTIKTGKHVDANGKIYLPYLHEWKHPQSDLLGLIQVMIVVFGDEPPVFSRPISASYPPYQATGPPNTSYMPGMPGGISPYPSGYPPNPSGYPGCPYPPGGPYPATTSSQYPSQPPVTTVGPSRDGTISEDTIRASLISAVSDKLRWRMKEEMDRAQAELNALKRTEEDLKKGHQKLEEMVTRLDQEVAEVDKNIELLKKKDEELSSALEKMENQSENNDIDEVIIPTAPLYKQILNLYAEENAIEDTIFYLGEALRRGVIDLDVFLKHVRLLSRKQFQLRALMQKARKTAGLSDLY
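Steps: Tsg101 binding domain dispensed (10 uM final), compounds pinned in DMSO, FITC-labeled PTAP-motif peptide added (50 nM final); after 20 min binding at room temperature, polarization measured.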
Starred values were filed as active, the others as inactive; i = inactive; ? = inconclusive; . = not tested or not shown; ! = not confirmed by another sample; [ ] = remark or other dose. Unless noted, calls follow the shape of the dose curve; as a rule, active = well fitted curve in the direction sought with a large enough effect; inconclusive = small, poorly fitted or top-dose-only effect, or another doubt; inactive = no such curve, though single readings can be large; an effect the other way counts as inactive or inconclusive. Potency is read from the fitted curve at half-maximal effect.

SMILES	MCF10A rereplic	PINK1 modulator	KB-3-1 cytotox	SW480 rereplic	KB-V1 MDR tox	PTAP TSG101 blk
CCN1C(=O)/C(=C2\C=Cc3ccccc3N2CC)SC1=S	3%	-5%[38.3 µM]	i	-14%	i	-9%
CCCc1cc2c(=O)c(-c3ccc4c(c3)OCCO4)coc2cc1OS(C)(=O)=O	?	-2%	?	-1%	10µM*	-2%
COc1cc(/C=N/Nc2nc(C)nc3c2cnn3-c2ccccc2)ccc1O	?	0%	?	15µM*	8.2µM*	-1%
Cn1cccc1/C=C1\CC(C(C)(C)C)C/C(=C\c2cccn2C)C1=O (stereo not given)	3.7µM*	?	?	?	4.1µM*	?
CCOC(=O)C1(N(CC)CC)Sc2cc(C)ccc2NC1=O (stereo not given)	?	7%	?	?	10µM*	-2%
OC(CN1CCN(c2ccccc2)CC1)Cn1c2ccccc2c2ccccc21 (stereo not given)	?	?	?	13%	i	1%
Cn1c(=O)c2sccc2n2c(CCCC(=O)Nc3ccc(Oc4ccccc4)cc3)nnc12	.	-1%	.	.	.	.
O=C(NCc1cccc(F)c1)c1ccc(NC(=O)c2nsc3ccccc23)cc1	.	1%	i	.	i	.
Nc1nc(SCC(=O)Nc2ccccc2Sc2ccccc2)n[nH]1	-6%	-1%[38.3 µM]	i	-3%	15µM*	-8%
Cc1cc(=O)c2ccccc2n1CC(=O)NCc1ccccc1	?	0%	i	-2%	4.6µM*	1%
O=C(Nc1ccc(C(F)(F)F)cc1)c1cc(S(=O)(=O)NC2CCCCCC2)ccc1F	.	14%	?	.	18µM*	.
COc1ccc(-c2noc(C3CCCN(C(=O)c4c(F)cccc4F)C3)n2)cc1OC (stereo not given)	-1%	3%	i	0%	i	-4%
CCc1ccc(CN(Cc2cn[nH]c2-c2ccc(OC)cc2)C(=O)Nc2cc(Cl)ccc2OC)cc1	.	5%	?	.	?	.
O=C1C(=O)c2ccccc2C(O)=C1C1CCC(c2ccc(Cl)cc2)CC1 (stereo not given)	0.033µM*	4%	?	3%	?	-7%
CCCCNC(=O)c1nc(-c2cc3ccccc3[nH]2)oc1-c1ccccc1	.	.	i	.	8.2µM*	.
C#C[C@]1(O)CC[C@H]2[C@@H]3CCc4cc(OC)ccc4[C@H]3CC[C@@]21C	?	4%	i	-7%	i	-1%
CC1=NN(c2ccccc2)C(=O)/C1=C/C=C/c1ccccc1	9.2µM*	-2%	?	7.3µM*	?	-2%
CC(=O)Nc1cccc(OC(=O)COc2ccc(Br)cc2)c1	5%	0%	i	29µM*	i	-9%
O=C(Nc1ccccc1)Nc1nnc(-c2ccncc2)s1	.	.	18µM*	.	?	.
CCOc1ccc2nc(N3C(=O)CNC3=S)sc2c1	?	1%	i	?	?	-1%
Cc1ccc(CN2C(=O)[C@H]3Cc4c([nH]c5ccccc45)C(C)(C)N3C2=O)cc1	21µM*	0%	?	?	i	-7%
CCOC(=O)c1c(N)sc2c1CCN(Cc1ccccc1)C2	?	0%	15µM*!	-2%	i	.
O=C(Cn1nc(-c2ccccc2)c2ccccc2c1=O)Nc1cccc(O)c1	1%	0%	i	-1%	?	2%
O=C(NNc1ccccc1)C(CCO)C(=O)NNc1ccccc1	12µM*	0%	i	?	i	1%
C=CCC(CC=C)(CNC(=O)C(=O)Nc1cccc(C(F)(F)F)c1)c1ccccc1	.	1%	.	.	.	.
SMILES	MCF10A rereplic	PINK1 modulator	KB-3-1 cytotox	SW480 rereplic	KB-V1 MDR tox	PTAP TSG101 blk
Cc1ccc2nc(N/N=C\c3ccc([N+](=O)[O-])o3)nc(-c3ccccc3)c2c1	?	3%	26µM*	?	18µM*	2%
CNc1sc(C(=O)c2ccc(F)cc2)c(N)c1-c1nc2ccccc2s1	16µM*	-2%[38.3 µM]	i	5.2µM*	i	-8%
CCc1cccc(-n2c(=O)c3cccnc3n2CC(=O)NCc2ccccc2)c1	.	2%	.	.	.	.
Cc1cccc(CNCCn2cc(C(=O)Nc3ccccc3)nn2)c1	.	-1%	.	.	.	.
COc1ccc(C)cc1NC(=O)c1sc2nc(C)nc(N3CCOCC3)c2c1C	4%	9%	i	8%	i	-4%
COc1cc(OC)c(C(=O)Nc2cc(Cl)ccc2-n2cncn2)cc1OC	-16%	4%	i	5.2µM*	i	-2%
CSc1ccc(CNC(=O)C2CCCN(S(=O)(=O)N(C)c3ccc(F)cc3)C2)cc1 (stereo not given)	.	3%	16µM*	.	i	.
COc1ccc(C2=NN(C)C(=NCc3ccccc3)SC2)cc1	27%	0%[38.3 µM]	?	4%	23µM*	-5%
Nc1c(N(CCC2=CCCCC2)C(=O)COc2ccc(F)cc2)c(=O)[nH]c(=O)n1Cc1ccccc1	16µM*	1%	?	-9%	i	1%
Cc1cc(C(=O)Nc2ccc(Cl)cc2)c(C)n1Cc1cccs1	?	3%	i	?	i	2%
COc1cccc(CCNc2ncnc3sc(C(=O)N4CCOCC4)c(C)c23)c1	.	-1%	.	.	.	.
COc1cc(CN(C(=O)COc2ccccc2)c2ccccn2)cc(OC)c1OC	.	0%	i	.	i	.
Fc1ccc(-n2cc(-c3ccccc3)c3c(=S)nc[nH]c32)cc1	-1%	6%	18µM*	-1%	i	-3%
Cc1nn2c3c(cnc2c1-c1ccc(Cl)cc1)C(=O)CC(c1ccco1)C3 (stereo not given)	5%	7%	i	2%	5.8µM*	-9%
Cc1cccc(CNc2nc(-c3cccnc3)nc3ccccc23)c1	.	5%	.	.	.	.
COc1ccc(-c2coc3c(C(=O)Nc4cc(OC)c(OC)c(OC)c4)cccc23)c(C)c1	.	5%	?	.	13µM*	.
CC1CCN(c2oc(-c3ccc(COc4ccc(Cl)cc4)o3)nc2C#N)CC1	.	-1%	i	.	i	.
O=C(COC(=O)Cn1cnc2ccccc21)Nc1ccc(Br)cc1	.	0%	i	.	i	.
